Inconclusive results are not listed. Activity calls are given as the source filed them. The call rests on the fitted dose curve; in most records, active means well fitted curve in the direction sought with a large enough effect; inconclusive means small, poorly fitted or top-dose-only effect, or another doubt; inactive means no such curve, though single readings can be large; an effect the other way counts as inactive or inconclusive.

Assay [1] can be described thus: qHTS of pediatric cancer cell lines to identify multiple opportunities for drug repurposing: Confirmatory screen for NB-EBc1 cells (AID 1347115).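 Further: potency means the concentration at half of the fitted maximal effect; cells exposed to compound for 48 h before the viability read; nearly all actives have a fitted effect of over 45% in size.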 Particulars: NB-EBc1 neuroblastoma cells, viability (cytotoxicity); series mostly up to 45.9 µM. In a few lines: (§1)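 Cells (500-1,000/well) rested 5 h, then received compounds for 48 h; metabolically active cells were measured by CellTiter-Glo luminescence. Final concentrations spanned up to 46 µM (MIPE, 11-point) or 0.59 nM-46 µM (NPC, 8-point) in primary screens, 11-point in follow-ups.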

Assay [2] can be described thus: qHTS of pediatric cancer cell lines to identify multiple opportunities for drug repurposing: Confirmatory screen for MG 63 (6-TG R) cells (AID 1347119). Further: potency means the concentration at half of the fitted maximal effect; nearly all actives have a fitted effect of over 55% in size. The settings on record: MG-63 (6-TG resistant) osteosarcoma viability; series mostly up to 45.9 µM. The essentials:
as §1

Assay [3] can be described thus: qHTS of pediatric cancer cell lines to identify multiple opportunities for drug repurposing: Confirmatory screen for Rh30 cells (AID 1347126). Further: nearly all actives have a fitted effect of over 55% in size. Further: potency means the concentration at half of the fitted maximal effect. The settings on record: Rh30 rhabdomyosarcoma cell viability; series mostly up to 45.9 µM. The essentials: as §1
Assay [4] in a line: qHTS of pediatric cancer cell lines to identify multiple opportunities for drug repurposing: Confirmatory screen for Saos-2 cells (AID 1347127). Further: potency means the concentration at half of the fitted maximal effect; nearly all actives have a fitted effect of over 60% in size. The settings on record: Saos-2 osteosarcoma cell viability; series mostly up to 45.9 µM. In a few lines: as §1
In assay [5] the test system is Zika virus NS2B-NS3 protease. In words: Primary screen GU AMC qHTS for Zika virus inhibitors (AID 1347154). Further: nearly all actives have a fitted effect of over 70% in size. Further: potency means the concentration at half of the fitted maximal effect. Particulars: Zika NS2B-NS3 unlinked protease, AMC fluorogenic substrate; series mostly up to 54.1 µM. The essentials: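 Fluorogenic AMC-substrate cleavage by noncovalent NS2B-NS3 protease complex (25 nM, pH 8.0 Tris buffer with Tween 20) followed for 15 minutes at room temperature (~20% conversion). Percent inhibition from ex340/em450 signal change, fitted by 4-parameter Hill equation.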

The nature of assay [6]: qHTS of pediatric cancer cell lines to identify multiple opportunities for drug repurposing: Confirmatory screen for SJ-GBM2 cells (AID 1347116). Further: potency means the concentration at half of the fitted maximal effect; nearly all actives have a fitted effect of over 60% in size. The settings on record: SJ-GBM2 glioblastoma cells, viability; series mostly up to 45.9 µM. In a few lines:
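Viability measured as metabolically active cells via CellTiter-Glo luminescence following 48 hours of compound exposure, 11-point dilutions in confirmatory testing. 500-1,000 cells/well plated 5 hours before dosing; controls were DMSO and 2.3 µM bortezomib.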

A short description of assay [7]: qHTS of pediatric cancer cell lines to identify multiple opportunities for drug repurposing: Confirmatory screen for control Hh wild type fibroblast cells (AID 1347121). Further: nearly all actives have a fitted effect of over 70% in size. Particulars: viability qHTS; series mostly up to 45.9 µM. The essentials:
as §1

A short description of assay [8]: qHTS of pediatric cancer cell lines to identify multiple opportunities for drug repurposing: Confirmatory screen for U-2 OS cells (AID 1347122). Further: potency means the concentration at half of the fitted maximal effect; nearly all actives have a fitted effect of over 65% in size. Particulars: U-2 OS osteosarcoma cell viability; series mostly up to 45.9 µM. The essentials:
as §1

Assay [9] can be described thus: qHTS of pediatric cancer cell lines to identify multiple opportunities for drug repurposing: Confirmatory screen for Rh41 cells (AID 1347123).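 Further: potency means the concentration at half of the fitted maximal effect; 48 h compound exposure; nearly all actives have a fitted effect of over 60% in size.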 Particulars: Rh41 rhabdomyosarcoma cells, viability/cytotoxicity qHTS; series mostly up to 45.9 µM. In a few lines:
as §1

A short description of assay [10]: qHTS of pediatric cancer cell lines to identify multiple opportunities for drug repurposing: Confirmatory screen for Rh18 cells (AID 1347125). Further: nearly all actives have a fitted effect of over 55% in size. Further: potency means the concentration at half of the fitted maximal effect. The settings on record: Rh18 rhabdomyosarcoma cells, viability; series mostly up to 45.9 µM. In a few lines:
as §1

A short description of assay [11]: qHTS of pediatric cancer cell lines to identify multiple opportunities for drug repurposing: Confirmatory screen for SK-N-SH cells (AID 1347129).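 Further: potency means the concentration at half of the fitted maximal effect; cells exposed to compound for 48 h before viability read; nearly all actives have a fitted effect of over 60% in size.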 The settings on record: SK-N-SH neuroblastoma cell viability; series mostly up to 46.1 µM. In a few lines: as §1
The nature of assay [12]: qHTS of pediatric cancer cell lines to identify multiple opportunities for drug repurposing: Confirmatory screen for OHS-50 cells (AID 1347128).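 Further: potency means the concentration at half of the fitted maximal effect; compound exposure lasted 48 h at 37 degrees C; nearly all actives have a fitted effect of over 55% in size.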 Particulars: OHS-50 osteosarcoma cells viability; series mostly up to 45.9 µM. The essentials: as §1
The target of assay [13] is N-terminal Xaa-Pro-Lys N-methyltransferase 1 (Homo sapiens) (UniProt Q9BV86). In words: qHTS Assay for Inhibitors of N-terminal methyltransferase 1 (NTMT1): LOPAC validation of the NTMT1 SAHH-coupled ThioGlo3 Assay (AID 1347143).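 Further: SAH from peptide methylation measured as thiol fluorescence via SAHH coupling and ThioGlo3; potency means the concentration at half of the fitted maximal effect; nearly all actives have a fitted effect of over 70% in size.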 Particulars: recombinant NTMT1, SAHH-coupled ThioGlo3 fluorescence. In a few lines: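 Inhibition of NTMT1 methylation of peptide SPKRIA is followed by converting SAH with SAHH and labelling the released thiol with ThioGlo3. Plates are read at 340/450nm before and 30 min after reagent addition, both at room temperature.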

A further assay concerns the target Furin (Homo sapiens) (UniProt P09958). As to the kind of experiment: Furin counterscreen qHTS for Zika virus inhibitors (AID 1347149). Further: potency means the concentration at half of the fitted maximal effect; nearly all actives have a fitted effect of over 70% in size. The settings on record: furin enzymatic counterscreen, fluorogenic substrate; series mostly up to 114 µM. In a few lines:
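Fluorogenic cleavage of BOC-RVRR-AMC (2 microM final, Km ~15 µM) was monitored (ex 340, em 450 nm) at 37C after 15 min RT preincubation of 5 nM furin with compounds in HEPES pH 7.0 buffer with CaCl2 and Triton X-100. Percent inhibition was fitted to a 4-parameter Hill curve.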

Assay [14] has as its system Zika virus NS2B-NS3 protease (unlinked). In words: Optimization of GU AMC qHTS for Zika virus inhibitors: Unlinked NS2B-NS3 protease assay (AID 1347151). Further: potency means the concentration at half of the fitted maximal effect; nearly all actives have a fitted effect of over 80% in size. Particulars: recombinant ZIKV NS2B-NS3 protease, fluorogenic AMC substrate. The essentials: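 In this qHTS, compounds acted on 25 nM unlinked Zika NS2B–NS3 in pH 8.0 Tris/Tween buffer. Cleavage of an AMC peptide ran 15 min at room temperature, to about 20% conversion.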

For assay [15], the system named is Zika virus NS2B-NS3 protease (linked construct). As to the kind of experiment: Confirmatory screen NINDS AMC qHTS for Zika virus inhibitors (AID 1347152). Particulars: Purified linked NS2B-NS3, AMC substrate fluorescence; series mostly up to 110 µM. The essentials: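 Concentration-response confirmation used the NINDS linked protease (NS2B hydrophilic domain joined to NS3 protease domain), 1 nM, with a 15-min compound preincubation. Substrate, Nle-KRR-AMC at 10 microM, was read by UV fluorescence before and after 15 min.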

A short description of assay [16]: qHTS of pediatric cancer cell lines to identify multiple opportunities for drug repurposing: Confirmatory screen for BT-37 cells (AID 1347117). Particulars: BT-37 pediatric cancer cells, viability; series mostly up to 45.9 µM. The essentials:
as §1

Assay [17] can be described thus: qHTS of pediatric cancer cell lines to identify multiple opportunities for drug repurposing: Confirmatory screen for TC32 cells (AID 1347118).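 Further: potency means the concentration at half of the fitted maximal effect; cells exposed to compound for 48 h before the read; nearly all actives have a fitted effect of over 65% in size.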 Particulars: TC32 Ewing sarcoma cells viability qHTS; series mostly up to 45.9 µM. In a few lines:
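TC32 cells, 500-1,000/well in growth medium, compound-treated 48 h at 37 °C; viability from CellTiter-Glo luminescence. Primary screen: MIPE 11-point (0.78 nM–46 µM final), NPC 8-point (0.59 nM–46 µM final); confirmatory at 11-point dilutions.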

A short description of assay [18]: qHTS of pediatric cancer cell lines to identify multiple opportunities for drug repurposing: Confirmatory screen for RD cells (AID 1347124).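 Further: potency means the concentration at half of the fitted maximal effect; cells exposed to compound for 48 h before viability readout; nearly all actives have a fitted effect of over 65% in size.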 Particulars: RD rhabdomyosarcoma cell viability; series mostly up to 45.9 µM. The essentials: as §1

Sequence of Furin (Homo sapiens) (P09958 whole entry, looked up): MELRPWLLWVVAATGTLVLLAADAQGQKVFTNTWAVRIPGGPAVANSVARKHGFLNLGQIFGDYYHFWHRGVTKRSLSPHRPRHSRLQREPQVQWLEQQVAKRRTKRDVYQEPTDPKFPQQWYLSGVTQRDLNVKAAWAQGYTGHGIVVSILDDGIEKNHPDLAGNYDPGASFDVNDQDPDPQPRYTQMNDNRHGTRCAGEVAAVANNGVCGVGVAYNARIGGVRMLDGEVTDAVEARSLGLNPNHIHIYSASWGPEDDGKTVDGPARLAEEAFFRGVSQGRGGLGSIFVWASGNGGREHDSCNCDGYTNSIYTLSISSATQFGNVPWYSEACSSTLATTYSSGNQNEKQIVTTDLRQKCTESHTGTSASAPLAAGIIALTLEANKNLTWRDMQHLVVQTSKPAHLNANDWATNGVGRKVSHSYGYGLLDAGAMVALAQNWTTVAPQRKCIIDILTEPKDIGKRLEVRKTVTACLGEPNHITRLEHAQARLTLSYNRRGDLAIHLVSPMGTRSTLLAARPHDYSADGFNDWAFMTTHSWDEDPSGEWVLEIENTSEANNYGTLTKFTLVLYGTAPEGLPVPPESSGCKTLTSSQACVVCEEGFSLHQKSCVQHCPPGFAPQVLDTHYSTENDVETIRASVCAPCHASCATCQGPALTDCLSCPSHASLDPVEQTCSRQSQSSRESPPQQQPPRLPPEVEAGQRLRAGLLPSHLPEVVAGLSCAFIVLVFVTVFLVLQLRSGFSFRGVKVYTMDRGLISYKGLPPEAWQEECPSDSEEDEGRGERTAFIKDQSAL
Sequence of N-terminal Xaa-Pro-Lys N-methyltransferase 1 (Homo sapiens) (Q9BV86 whole entry, looked up): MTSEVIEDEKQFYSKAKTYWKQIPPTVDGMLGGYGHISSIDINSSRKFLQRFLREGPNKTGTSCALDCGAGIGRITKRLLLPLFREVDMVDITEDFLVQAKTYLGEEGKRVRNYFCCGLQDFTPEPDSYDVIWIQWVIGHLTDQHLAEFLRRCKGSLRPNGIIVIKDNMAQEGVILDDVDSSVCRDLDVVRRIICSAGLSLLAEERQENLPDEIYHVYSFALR

On to `CC(C)(C)c1cc(C(C)(C)C)c(NC(=O)c2c[nH]c3ccccc3c2=O)cc1O`, for which the Potency in [1] is 16.5 µM (active); in assay [2] it was 20.8 µM (active); in [4], 16.5 µM (active). Further, the Potency entry in assay [3] and in [5] was “inactive” in each case.

`CC(C)(C)OC(=O)Nc1ccc(-c2cc(C(=O)NCCCCCCC(=O)NO)no2)cc1`: the Potency in [6] was 4.14 µM (active); in assay [8] it was 1.47 µM (active); in assay [9], 1.85 µM (active); in [10], 4.65 µM (active); in assay [3], 10.4 µM (active); in assay [11] it was 2.35 µM (active). Also, the Potency result in assay [7] and in [5] was “inactive” each time.

As to `Cc1cc(Nc2cc(N3CCN(C)CC3)nc(Sc3ccc(NC(=O)C4CC4)cc3)n2)n[nH]1`, the Potency in [2] was 2.61 µM (active); in assay [8], 9.27 µM (active); in [9] it was 9.27 µM (active); in assay [3] it was 5.85 µM (active); in assay [4], 16.5 µM (active); in [12], 9.27 µM (active). Besides, in assay [11], the Potency was 11.8 µM (active). The Potency entry in [7] and in assay [5] was “inactive” each time.

Take `O=c1c2ccccc2nc2n1CCc1c-2[nH]c2ccccc12`: the Potency in assay [13] was 56.2 µM (active); with Furin (Homo sapiens), 42.9 µM (active); in [14], 26.7 µM (active); in assay [15], 24.1 µM (active); in [5], 30.4 µM (active).

Turning to `C=CC(=O)Nc1cc2c(Nc3ccc(F)c(Cl)c3)ncnc2cc1OCCCN1CCOCC1`, the Potency result in [5] was “inactive”.

As to `COc1ccc(OC)c(-c2nnc3ccc(-c4ccc(OC)c(O[C@@H]5CCOC5)c4)nn23)c1`, the Potency in assay [16] was 7.37 µM (active); in assay [9], 2.93 µM (active); in [3], 4.14 µM (active); in [12], 6.57 µM (active). Further, the Potency entry in assay [10] and in assay [5] was “inactive” in each case.

As to `CCOC(=O)C1=C(C)NC2=C(C(=O)CC(C)(C)C2)C1c1ccc(-c2ccccc2)cc1` (stereo unspecified), the figures for the Potency (with Furin (Homo sapiens); in assay [15]; in assay [5]) were 19.2 µM (active), 17.1 µM (active) and 17.1 µM (active), respectively.

As to `Nc1cc(C(F)(F)F)c(-c2cc(N3CCOCC3)nc(N3CCOCC3)n2)cn1`, the Potency in assay [17] is 4.14 µM (active); in assay [2] it was 3.69 µM (active); in [8], 5.22 µM (active); in assay [9] it was 5.85 µM (active); in assay [18], 5.85 µM (active); in assay [3], 4.14 µM (active). For the same compound, the Potency in [11] is 4.69 µM (active). In [5], the Potency entry is “inactive”.

With `O=C(O)c1ccc2c(c1)nc(Nc1cccc(Cl)c1)c1ccncc12`, the Potency result in assay [5] is “inactive”.

These data come from PubChem BioAssay (NCATS).
